About 83,000 compounds went through this panel and 20% of them were active in at least one assay; those are over-represented in the sample as a whole.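 Growth was measured after 48 h exposure to one concentration of compound in 96-well plates. Values under 10 count as active.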 Active and inactive are the calls of the source.
Tests used:
Experiment in all cases: NCI-60 one-dose screen, 48 h (100 = growth as untreated, 0 = no growth, -100 = all killed)
Conditions in all cases: 10 µM unless noted
SK-MEL-2 melanoma = tested on: SK-MEL-2 melanoma
EKVX NSCLC = tested on: EKVX NSCLC
SN12C renal = tested on: SN12C renal
UO-31 renal = tested on: UO-31 renal
TK-10 renal = tested on: TK-10 renal
ACHN renal = tested on: ACHN renal
CAKI-1 renal = tested on: CAKI-1 renal
A498 renal = tested on: A498 renal
SR leukemia = tested on: SR leukemia
RPMI-8226 leukemia = tested on: RPMI-8226 leukemia
OVCAR-8 ovarian = tested on: OVCAR-8 ovarian
OVCAR-5 ovarian = tested on: OVCAR-5 ovarian
OVCAR-4 ovarian = tested on: OVCAR-4 ovarian
SK-OV-3 ovarian = tested on: SK-OV-3 ovarian
IGROV1 ovarian = tested on: IGROV1 ovarian
OVCAR-3 ovarian = tested on: OVCAR-3 ovarian
HS 578T breast = tested on: HS 578T breast
NCI/ADR-RES ovarian = tested on: NCI/ADR-RES ovarian
MOLT-4 leukemia = tested on: MOLT-4 leukemia

Measured: growth

N#Cc1c(-c2cccc(Cl)c2)cc(-c2cccc(F)c2)[nH]c1=O
inactive: SK-MEL-2 melanoma 102% | EKVX NSCLC 95.1% | SN12C renal 91.1% | UO-31 renal 80.7% | TK-10 renal 94% | ACHN renal 90.3% | CAKI-1 renal 89.6% | A498 renal 59.4% | SR leukemia 104% | RPMI-8226 leukemia 65.4% | OVCAR-8 ovarian 93.5% | OVCAR-5 ovarian 95.8% | OVCAR-4 ovarian 83.7% | SK-OV-3 ovarian 102% | IGROV1 ovarian 94.4% | OVCAR-3 ovarian 92.7% | HS 578T breast 81.9% | NCI/ADR-RES ovarian 98%

COC(=O)[C@]12CC[C@@H](C)[C@H](C)[C@@H]1C1=CC[C@@H]3[C@@]4(C)C(C=O)=C[C@@](C)(COC(C)=O)[C@@H]4[C@H](O)C[C@@]3(C)[C@]1(C)CC2
inactive: EKVX NSCLC 20% | A498 renal 28.3%
active: SK-MEL-2 melanoma -25.4% | SN12C renal -19.3% | UO-31 renal -26.2% | TK-10 renal -8.86% | ACHN renal -54.3% | CAKI-1 renal 1.42% | SR leukemia -26.2% | RPMI-8226 leukemia -17% | OVCAR-8 ovarian -0.958% | OVCAR-5 ovarian -28.3% | OVCAR-4 ovarian 9.81% | SK-OV-3 ovarian 6.14% | IGROV1 ovarian 2.81% | OVCAR-3 ovarian -85.7% | HS 578T breast -18.3% | NCI/ADR-RES ovarian 2.88%

COc1ccccc1NC(=O)N/C(N)=N/c1nc2ccccc2s1
active: A498 renal -10.5% | SR leukemia 9.32% | RPMI-8226 leukemia 9.34% | OVCAR-3 ovarian -18.9% | NCI/ADR-RES ovarian 4.92%
inactive: SK-MEL-2 melanoma 48.6% | EKVX NSCLC 53.2% | SN12C renal 37.1% | UO-31 renal 52.9% | TK-10 renal 59.3% | ACHN renal 42.2% | CAKI-1 renal 36.4% | OVCAR-8 ovarian 27.1% | OVCAR-5 ovarian 34.8% | OVCAR-4 ovarian 50.7% | SK-OV-3 ovarian 40.5% | IGROV1 ovarian 21.8% | HS 578T breast 27.9%

O=C(NCCCNc1cc(-c2cn(-c3ccccc3)nc2-c2cccc(O)c2)ccn1)c1cccc(O)c1
active: SR leukemia -9.11%
inactive: SK-MEL-2 melanoma 83.5% | EKVX NSCLC 71.4% | SN12C renal 76.6% | UO-31 renal 85.8% | TK-10 renal 115% | ACHN renal 89.4% | CAKI-1 renal 98.4% | A498 renal 102% | RPMI-8226 leukemia 45.2% | OVCAR-8 ovarian 40.9% | OVCAR-5 ovarian 107% | OVCAR-4 ovarian 67.8% | SK-OV-3 ovarian 69.3% | IGROV1 ovarian 84.5% | OVCAR-3 ovarian 58.3% | HS 578T breast 34.2% | NCI/ADR-RES ovarian 95%

O=C1OC(c2nc3ccccc3s2)=C/C1=C\c1ccc(O)cc1
inactive: SK-MEL-2 melanoma 110% | EKVX NSCLC 102% | SN12C renal 93.9% | UO-31 renal 75.8% | TK-10 renal 114% | ACHN renal 99.5% | CAKI-1 renal 85.4% | A498 renal 108% | SR leukemia 100% | RPMI-8226 leukemia 114% | OVCAR-8 ovarian 106% | OVCAR-5 ovarian 85.5% | OVCAR-4 ovarian 100% | SK-OV-3 ovarian 103% | IGROV1 ovarian 95.1% | OVCAR-3 ovarian 110% | HS 578T breast 89.6% | NCI/ADR-RES ovarian 106%

COc1cc(C(=O)/C=C/c2c(C(F)(F)F)nc3sccn23)cc(OC)c1OC
inactive: SK-MEL-2 melanoma 12.2% | EKVX NSCLC 10.6% | SN12C renal 20.2% | TK-10 renal 21.9% | A498 renal 61.4% | OVCAR-5 ovarian 15.1% | OVCAR-4 ovarian 17.8% | IGROV1 ovarian 23% | HS 578T breast 37.4%
active: UO-31 renal -29.6% | ACHN renal -69.4% | CAKI-1 renal -16.5% | MOLT-4 leukemia 0.936% | SK-OV-3 ovarian 2.13% | OVCAR-3 ovarian -30.6% | NCI/ADR-RES ovarian -3.02%

Reference: PubChem BioAssay (NCI)
